A selection: hits, their analogues and other compounds. The true share with any hit is near 2.2%.
VLA-4 inh – inhibition in a human VLA-4 binding assay; P13612; VLA-4 expressing cells, ligand binding flow cytometry; inhibition, % (about 7 µM as worked out from the volumes in the protocol); 330,000 tested, 0.2% active; in the data active = inhibition above about 50%
HIF act – HIF pathway transcriptional activation; 300,000 tested, 0.32% active; activation, % at 7.5 µM (by protocol); AID 1910; U2OS HRE-luciferase reporter, luminescence; normalized: DMSO 0%, desferrioxamine 100%;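 active = mean activation of at least 10% of the iron chelator positive control signal, with at least half of replicates also reaching 10%; inconclusive = mean and replicate majority disagree about reaching 10%; inactive = mean and most replicates under 10%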
Platelet DG rel – modulates dense granule release in human platelets; AID 1663; 300,000 tested, 0.22% active; inhibition, %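 (compounds screened at 7.5 µM in platelet-rich plasma)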; human platelet-rich plasma, SFLLRN dense granule ATP release, luminescence;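 active = mean replicate score, as percent of positive control, at or above 50; inconclusive = mean below 50 but at least one replicate at or above 50; inactive = mean and every replicate below 50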
CHT allo act – allosteric activators of human choline transporter CHT; Q9GZV3; CHT-expressing cells, membrane potential dye, choline EC20; hits give high values; LV-AA mutant CHT in HEK293 cells; B-score at 10 µM; 310,000 tested, 0.49% active;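 active = initial fluorescence not abnormally high and integrated response B-score, plate-corrected, over 3 SD above library mean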
Target sequence (Q9GZV3 whole entry, looked up): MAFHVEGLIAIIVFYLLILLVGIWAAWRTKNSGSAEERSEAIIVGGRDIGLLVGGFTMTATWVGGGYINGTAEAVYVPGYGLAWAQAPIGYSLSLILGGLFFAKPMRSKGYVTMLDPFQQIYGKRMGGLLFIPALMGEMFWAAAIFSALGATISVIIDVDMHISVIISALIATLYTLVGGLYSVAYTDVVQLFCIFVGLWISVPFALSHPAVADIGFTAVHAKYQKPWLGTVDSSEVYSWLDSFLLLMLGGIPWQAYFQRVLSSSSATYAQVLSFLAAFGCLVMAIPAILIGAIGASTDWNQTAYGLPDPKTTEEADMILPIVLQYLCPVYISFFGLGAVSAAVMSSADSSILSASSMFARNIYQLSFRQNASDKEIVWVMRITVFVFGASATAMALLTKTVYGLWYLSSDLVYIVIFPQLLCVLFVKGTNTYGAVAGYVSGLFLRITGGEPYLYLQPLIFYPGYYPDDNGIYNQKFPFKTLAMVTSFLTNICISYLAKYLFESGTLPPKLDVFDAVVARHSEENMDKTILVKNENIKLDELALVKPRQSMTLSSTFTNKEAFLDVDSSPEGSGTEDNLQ
AI-2 QS mod – modulators of Vibrio harveyi AI-2 quorum sensing system; Vibrio harveyi JMH597 AI-2 luminescence/OD600 ratio, 9 h; hits give low values; strain lacks LuxN and CqsS sensors; 0 = neutral-control median; 300,000 tested, 0.4% active; AID 2094; activity change, % at 7.5 µM; in the data active = activity change below about -75%, passing the limit was not always enough; inconclusive = no clear call, values can overlap the other calls;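 note: luminescence divided by OD600 gain over 9 h not by final OD600 alone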
CHT inh – inhibits the human high affinity choline transporter. B-score at 10 µM. Q9GZV3. AID 488975. CHT-expressing cells, membrane potential dye, choline response; hits give low values. 310,000 tested, 0.86% active;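 active = B-score over 3 SD under the library average, and starting fluorescence ratio not unusually high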;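 note: choline stimulus applied at its EC90 after an EC20 pre-addition; B-score computed on integrated fluorescence ratio after choline addition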
Numbers stand for hits; 0 = inactive; ? = inconclusive; - = no result given.

SMILES	VLA-4 inh	HIF act	Platelet DG rel	CHT allo act	AI-2 QS mod	CHT inh
CCOc1ccc(/C=N/NC(=O)c2[nH]ncc2Br)c(O)c1	0	23	84	0	?	0
C[C@H](NC(=O)c1ccco1)C(=O)Nc1cc(S(=O)(=O)N2CCCC2)ccc1OCC(F)(F)F	0	-	-	-	-	-
O=C(CNC(=O)c1ccco1)NNC(=O)c1n[nH]c(=O)c2ccccc12	0	-	-	-	-	-
O=C(OCc1cccc(Cl)c1)c1cc([N+](=O)[O-])ccc1N1CCOCC1	0	0	0	0	0	0
CC(C)c1nnc(NC(=O)CCC(=O)NC2CC2)s1	0	17.9	54.7	0	0	0
Cc1ccc(OCC(=O)OC(C)C(=O)NC2CCCCC2C)cc1C (centres undefined)	0	-	-	-	-	-
CC(C)N1CCc2c(sc(NC(=O)c3ccc([N+](=O)[O-])o3)c2C(N)=O)C1	0	0	0	0	-90	0
COCCNC(=O)Cn1nc(-c2ccccc2C)ccc1=O	0	0	0	0	0	0
COc1cc2cc(C(=O)N/N=C/c3ccc(F)cc3)[nH]c2cc1OC	0	0	0	0	0	0
COc1cccc(CN(C)C(=O)C2CCN(S(=O)(=O)c3cccs3)CC2)c1OC	0	-	-	-	-	-
O=C(Cc1ccc(Cl)cc1)N/N=C/c1ccccc1	0	0	0	0	0	0
CC(=O)C[C@H](O)CC(=O)[C@H]1OC(=O)CCCCCCCCc2ccccc21	0	-	-	-	-	-
O=c1[nH]ncc(N2CCN(C(c3ccccc3)c3ccccc3)CC2)c1Cl	0	0	0	0	0	0
Cc1ccccc1OCC(=O)Nc1ccc(S(=O)(=O)N2CCCC2)cc1	0	0	0	0	-79	0
O=C1CCCC2=C1C(Cc1ccccc1)C1=C(CCCC1=O)O2	0	351	0	0	0	0
O=C(CNC(=O)c1ccccc1Br)N/N=C/c1cc(Br)ccc1O	0	21	0	0	0	0
CCN(CC)c1ccc2c(Cl)c(Br)c(=O)oc2c1	-	14	0	0	0	0
Cc1cccc2nc(CSc3nnnn3-c3ccccc3)cn12	0	0	0	0	0	0
CC1=NN(c2ccc(Br)cc2)C(=O)/C1=C/c1ccc(-c2ccccc2C(=O)O)o1	0	0	0	0	0	-7.2
O=C(NNC(=O)c1cccnc1SCc1cccc([N+](=O)[O-])c1)c1ccccn1	0	29.9	0	0	0	0
Cc1nn(-c2nc3ccccc3[nH]2)c(=O)c2ccccc12	0	0	81	0	0	0
CCN1C(=O)[C@H]2[C@@H](c3ccc(-c4ccc(OC)cc4)c(OC)c3)N3CCCC[C@@]3(C(=O)OC)[C@H]2C1=O	0	0	0	0	0	0
CNNC(=O)C(C)NC(=O)c1ccc(Br)cc1 (centres undefined)	0	38	0	0	0	0
O=C(N/N=C/c1ccncc1)c1cc([N+](=O)[O-])cc([N+](=O)[O-])c1	0	0	0	0	0	0
Cc1ccc(C2CC(c3ccccc3OC(F)F)Nc3ncnn32)cc1 (centres undefined)	0	0	51.1	0	0	0
SMILES	VLA-4 inh	HIF act	Platelet DG rel	CHT allo act	AI-2 QS mod	CHT inh
COCCn1c(-c2ccc(OC)cc2)cnc1SCC(=O)Nc1ccc(OC)cc1OC	0	21	0	0	0	0
O=C(NC(=S)Nc1ccccn1)c1cc(-c2ccccc2)nc2ccccc12	0	184	0	0	0	0
S=C(NCCCN1CCOCC1)NC1CC1	0	0	0	0	0	0
Cc1ccc(N(C)S(=O)(=O)c2ccc3c(c2)NC(=O)C(C)S3)cc1 (centres undefined)	0	0	0	0	0	0
CCc1ccc(/C=C2\SC(=S)N(CCCC(=O)Nc3ccccn3)C2=O)cc1	0	0	0	0	0	0
Cc1noc(C)c1COC(=O)C1CC(O)CN1S(=O)(=O)c1ccc(Cl)cc1 (centres undefined)	0	61	0	0	0	0
Oc1ccccc1Oc1c(F)c(F)nc(N2CCCC2)c1F	0	0	0	0	-93.5	0
COC(=O)c1cc(Cn2nc(C(=O)O)c3ccccc3c2=O)oc1C	0	0	0	0	0	0
CC(Sc1nnc(COc2ccc([N+](=O)[O-])cc2)n1C)C(=O)O (centres undefined)	0	93	0	0	0	0
O=C(COc1ccccc1)Nc1ccc(S(=O)(=O)N2CCCC2)cc1	0	0	0	0	-95	0
O=C(NCc1ccco1)c1cc2ccc(O)cc2oc1=O	0	0	70.3	0	0	0
CC(=O)NN(O)C1N(C)C(=O)N(Cc2ccccc2)C1(C)C (centres undefined)	0	0	0	0	0	0
CC(C)OP(=O)(CCP(=O)(OC(C)C)OC(C)C)OC(C)C	0	0	0	0	0	0
Cc1ccc(S(=O)(=O)Oc2ccc(/C=C3\C(=N)N4N=C(S(C)(=O)=O)SC4=NC3=O)cc2)cc1	0	0	0	0	0	-6.4
COc1cccc(NC(=O)c2cc3cccc(OC)c3o/c2=N\O)c1	0	0	0	0	0	-5.3
CC(=O)NC1C(=O)N=C(SC(C)C(=O)Nc2cccc(Cl)c2)NC1=O (centres undefined)	0	0	0	0	0	0
CCN(CC)S(=O)(=O)c1ccc(S(=O)(=O)N2CCCC(C(=O)NC3CC3)C2)cc1 (centres undefined)	0	0	0	0	0	0
CCCCn1c(N)c(N(CC)C(=O)CSCC(=O)Nc2ccc(OC)cc2)c(=O)[nH]c1=O	0	0	0	0	0	0
COc1cc(C(=O)Nc2sc(C)c(C)c2C(=O)O)cc(OC)c1OC	0	165.0	0	0	0	0
O=C(NCc1ccc2c(c1)OCO2)C(=O)NCC1OCCN1S(=O)(=O)c1ccc(Cl)cc1 (centres undefined)	0	0	0	0	0	0
O=[N+]([O-])/C=C\c1ccc(N2CCCC2)c(F)c1	-	0	0	-	0	-
CC(=O)NC(c1ccccc1)c1cc([N+](=O)[O-])c2cccnc2c1O (centres undefined)	0	0	0	0	-90	0
CCS(=O)(=O)C1=NN2C(=N)/C(=C\c3ccc(OS(=O)(=O)c4ccccc4)c(OC)c3)C(=O)N=C2S1	0	0	0	0	0	-5.4
Cc1ccc(C)c(NC(=O)COC(=O)c2ccc3c(c2)OCCO3)c1	0	-	-	-	-	-
O=[N+]([O-])c1c(Nc2ccccn2)cc(Cl)c2nonc12	0	0	59	0	0	0
COc1cc(/C=N/NC(=O)/C(=C/c2ccccc2)CCO)ccc1O	0	0	56	0	0	0
COc1ccc(NC(=O)C2CCN(S(=O)(=O)c3ccc(N4CCCC4=O)cc3)CC2)c(OC)c1	0	0	0	0	0	0
COc1ccc(-c2cc3c(nn2)-c2ccccc2C3=O)cc1	0	0	55	0	0	0
O=C(OCn1ncc(Br)c(Br)c1=O)c1ccc(F)cc1	0	0	0	0	-81	-6.5
COc1cccc2c(=O)c3ccoc3n(C)c12	0	0	0	0	0	0

Screens deposited in PubChem by several laboratories.
